The results in this text go back to PubChem BioAssay (EPA / NIEHS).

Molecules are shown by their SMILES. Calls of active or inactive are those of the source. The calls were made as follows: active = hit-call score of the fitted dose curve at least 0.9, where 1 is the maximum; inactive = score below 0.9.

Read-out in the assay: CD38, CD38 (gene 952)
Kind of assay: BSK_SAg_CD38: BioMAP Diversity Plus: SAg Assay for CD38 Biomarker Activity (AID 2283087). As to conditions: primary human HUVEC with PBMC; actives raise or lower the signal. How it is done:
BSK_SAg is a cell-based, multiplexed-readout assay that uses umbilical vein endothelium and peripheral blood mononuclear cells, a human vascular primary cell co-culture, with measurements taken at 24 hours after chemical dosing in a 96-well plate.BSK_SAg_CD38 is one of 10 assay component(s) measured or calculated from the BSK_SAg assay. It is designed to make measurements of enzyme-linked immunosorbent assay, a form of binding reporter, as detected with fluorescence intensity signals by Enzyme-linked immunosorbent assay technology.Data from the assay component BSK_SAg_CD38 was analyzed into 1 assay endpoint. This assay endpoint, BSK_SAg_CD38, was analyzed with bidirectional fitting relative to DMSO as the negative control and baseline of activity. Using a type of binding reporter, gain or loss-of-signal activity can be used to understand changes in the signaling as they relate to the gene CD38. Furthermore, this assay endpoint can be referred to as a primary readout, because this assay has produced multiple assay endpoints where this one serves a signaling function. To generalize the intended target to other relatable targets, this assay endpoint is annotated to the cytokine intended target family, where the subfamily is other cytokine.
The levels of cell surface (or secreted, indicated by the prefix "s") biomarker endpoints were measured by ELISA. Overt cytotoxicity to cells in confluent adherent cultures (all systems other than the BT system) was assessed by measuring total protein levels using sulforhodamine B (SRB) staining in parallel cultures at the time of biomarker measurements, indicated as SRB endpoints. For proliferation assays for adherent cell types, individual cell types are cultured at sub-confluence and relative cell numbers quantified by SRB staining at time points optimized for each system (48 h: 3C and CASM3C systems; 72 h: BT and HDF3CGF systems; 96 h: SAg system). SRB was performed by staining cells with 0.1% SRB after fixation with 10% TCA and reading wells at 560 nm.Viability and proliferation of PBMC (T cells) was quantified by Alamar Blue reduction for the SAg and BT systems. For PBMC viability (referred to as PBMC Cytotoxicity within the assay endpoint names), cells were plated (75,000/well in a 96-well plate) and then chemical samples added for 1 h before addition of activators, SEB and TSST-1 (20 ng/mL final concentration each). Cells were incubated for 90 h. Then, Alamar Blue (20 uL/well) (Invitrogen, Cat DAL1100) was added for 6 h, and the plates were read with a fluorescence microplate reader at 546/580 nm (excitation/emission). For PBMC proliferation, cells were plated and activated as above but incubated for only 16 h prior to addition of Alamar Blue. Plates were read after 6 h.
On to `Cc1cccc2ccccc12`, for which the result was inactive.
For `Cc1oc2c(NC(=O)c3c(Cl)cccc3Cl)cccc2c1C(C)(C)O`, the AC50 is 21.3 µM (active).
The same measure, in the same setting: to `Cc1cc(F)ccc1-c1cc(N2CC[C@@H](O)[C@H]2CO)ncc1N(C)C(=O)C(C)(C)c1cc(C(F)(F)F)cc(C(F)(F)F)c1` belongs 10.2 µM (active).
Consider `O=C(O)Cc1cc(I)c(Oc2ccc(O)c(I)c2)c(I)c1`, for which the result was inactive.
Still for that read-out and setting: with `CC(O)CC(C)(C)O` (stereo not given) the entry was “inactive”; with `Cc1occc1C(=O)Nc1ccc(C(=O)N2CCC(F)(F)/C(=C\C(=O)N3CCC(N4CCCCC4)CC3)c3ccccc32)cc1`, “inactive”.
Same read-out and setting: to `Cc1ncc(CO)c(CO)c1O` belongs “inactive”.
For the molecule `CC(=O)N1CCN(c2ccc(OC[C@H]3CO[C@](Cn4ccnc4)(c4ccc(Cl)cc4Cl)O3)cc2)CC1`, the AC50 was 27.4 µM (active).
As for `CC[C@@H]1C[C@H](N(Cc2cc(C(F)(F)F)cc(C(F)(F)F)c2)C(C)=O)c2cc(C(F)(F)F)ccc2N1C(=O)OC(C)C`, the result was inactive.
Regarding `CCCCCCCCOc1ccc(C(=O)c2ccccc2)c(O)c1`, the AC50 is 15.7 µM (active).
With `O=C1CCC(C2CCCCC2)CC1`, the outcome was inactive.
The same measure, in the same setting: with `c1ccc2ccccc2c1` the entry was “inactive”.
Take `CCOC(=O)O[C@H](C)OC(=O)c1ccc2c(c1)cc(C(=O)NC1CCN(C(C)C)CC1)n2Cc1cc(-c2ccc(Cl)s2)on1`: the AC50 is 7.17 µM (active).
Consider `O=CCCCC=O`, for which the result was inactive.
As for `CCCCCc1ccc(N)cc1`, the result was inactive.
Consider `O=C(O)c1ccccc1C(=O)OCc1ccccc1`, for which the result was inactive.
On the same count and under the same terms, to `COCC(C)OCC(C)OCC(C)O` (stereo not given) belongs “inactive”.
In the case of `Cc1cc2c(cc1C(F)(F)F)N(C(=O)Nc1ccc(Oc3cccnc3C)nc1)CC2`, the AC50 is 7.33 µM (active).
On the same count and under the same terms, with `CC(C)(c1cc(Br)c(O)c(Br)c1)c1cc(Br)c(O)c(Br)c1` the figure was 27.9 µM (active); with `CCCCCCCCCCCCO`, 34.7 µM (active).
As for `Cc1cn([C@H]2C[C@H](N=[N+]=[N-])[C@@H](CO)O2)c(=O)[nH]c1=O`, the result was inactive.
Same read-out and setting: with `O=C1O[C@H]([C@@H](O)CO)C(O)=C1O` the entry was “inactive”; with `Oc1ccccc1`, “inactive”; with `CC1=CC(=O)/C(=C(/C)O)C(=O)O1`, “inactive”.
The same measure, in the same setting: with `O=C1c2ccccc2C(=O)N1CCc1noc(-c2ccc(CN3CCCCCC3)s2)n1` the entry was “inactive”.
Take `CCCCCCCCOC(=O)c1cc(O)c(O)c(O)c1`: the AC50 is 13.1 µM (active).
The same measure, in the same setting: with `CN(C)C(=O)C1(N2CCCCC2)CCN(CC[C@@]2(c3ccc(Cl)c(Cl)c3)CN(C(=O)c3ccccc3)CCO2)CC1` the figure was 21.3 µM (active).
On to `CO[C@H]1/C=C/O[C@@]2(C)Oc3c(C)c(O)c4c(O)c(c(/C=N/N5CCN(C)CC5)c(O)c4c3C2=O)NC(=O)/C(C)=C\C=C\[C@H](C)[C@H](O)[C@@H](C)[C@@H](O)[C@@H](C)[C@H](OC(C)=O)[C@@H]1C`, for which the outcome was inactive.
The same measure, in the same setting: to `c1ccc2n[nH]nc2c1` belongs “inactive”; to `O=C(OCCCCCCOC(=O)c1ccccc1)c1ccccc1`, “inactive”; to `C[C@]12CC[C@@H]3c4ccc(O)cc4CC[C@H]3[C@@H]1CCC2=O`, “inactive”.
Take `CCCCCCCC[Si](OCC)(OCC)OCC`: the AC50 is 20 µM (active).
As for `CN(C)c1ccc(C(=C2C=CC(=[N+](C)C)C=C2)c2ccc(N(C)C)cc2)cc1`, the AC50 is 1.01 µM (active).
In the case of `CC(C)(O)c1ccc(CNC(=O)c2cccnc2Oc2ccc3nonc3c2)cc1`, the result was inactive.
The same measure, in the same setting: with `Clc1cc(Cl)c2c(c1)N=C1CCCCCN1C2` the entry was “inactive”; with `COc1cccc([C@H](O)C2CCN(CCc3ccc(F)cc3)CC2)c1OC`, “inactive”.
Regarding `c1ccc(C[n+]2cccc3ccccc32)cc1`, the outcome was inactive.
For the molecule `Clc1ccccc1C(c1ccccc1)(c1ccccc1)n1ccnc1`, the AC50 was 25.9 µM (active).
Same read-out and setting: with `O=c1c(-c2ccc(O)cc2)coc2cc(O)cc(O)c12` the figure was 25.1 µM (active); with `CCN(Cc1cccnc1)C(=O)c1cccc(Cl)c1[C@]1(C)C(=O)N(Cc2ccc(OC)cc2OC)c2ccc(Cl)cc21`, 8.35 µM (active).

As a reminder, the AC50 is the midpoint of the concentration-response curve, whichever way the signal moves.
